Test results from PubChem BioAssay (NCATS).
Inconclusive results are not listed. Entries that show only a call come without a potency. Unmarked numbers belong to inactive results. Active and inactive are the calls of the source. Calls come from the whole dose curve; as a rule, active = well fitted inhibition curve with a large enough effect; inconclusive = small, poorly fitted or top-dose-only effect; inactive = flat fitted curve, though single readings scatter.

target: Glutathione peroxidase 1 (Homo sapiens) (UniProt P07203); assay: Primary qHTS Assay for Inhibitors of Recombinant Selenoprotein Glutathione Peroxidase 1 (GPX1) (AID 1845191); settings: recombinant GPX1, GR-coupled NADPH fluorescence, 15 min; series mostly up to 48.8 µM; activity, negative = inhibition: at the top concentration; note: nearly all actives have a fitted effect of over 65% in size
Sequence (P07203 whole entry, looked up): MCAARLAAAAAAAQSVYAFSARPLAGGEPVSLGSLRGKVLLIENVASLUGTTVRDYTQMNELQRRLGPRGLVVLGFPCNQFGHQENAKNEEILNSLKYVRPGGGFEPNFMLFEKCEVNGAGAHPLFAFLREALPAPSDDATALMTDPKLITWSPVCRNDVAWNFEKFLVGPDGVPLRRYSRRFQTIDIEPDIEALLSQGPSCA
Procedure, shortened: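 10 nM GPX1 + cpd, 30 min RT; start w/ 1 mM GSH, 0.5 mM cumene hydroperoxide, 0.5 mM NADPH, 100 nM GR, 0.01% BSA; buffer 50 mM Tris-HCl pH 7.5, 2 mM EDTA, 150 mM NaCl; Fl 340/450, 0 & 15 min.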
Potency is the fitted concentration of half-maximal effect.

Row | SMILES | Potency | outcome | activity, negative = inhibition
1 | N#CC1(c2cccc(C(=O)Nc3cc(Oc4ccc5nc(NC(=O)C6CC6)sc5n4)ccc3F)c2Cl)CC1 | inactive | – | –
2 | CC(C)C[C@H](NC(=O)c1cc2ccccc2s1)C(=O)N1CCN(C(=O)[C@H](CO)NS(=O)(=O)c2ccc(Cl)cc2Cl)CC1 | – | inactive | –
3 | O=C(O)C1=CC(O)C(O)[C@H](O)C1 (stereo not given in full) | – | inactive | –
4 | Cc1ccc(C(=O)N(CCCN)[C@@H](c2oc3cc(Cl)ccc3c(=O)c2Cc2ccccc2)C(C)C)cc1 | – | inactive | –
5 | O=C(O)CCC=CCC[C@@H]1[C@H](N2CCCCC2)[C@@H](O)C[C@@H]1OCc1ccc(-c2ccccc2)cc1 | – | – | -11.1%
6 | CNC(=O)c1cc(COc2nnc(Nc3ccc(Cl)cc3)c3ccoc23)ccn1 | – | inactive | –
7 | Cc1nn(Cc2ccccc2Cl)c(C)c1CN(C)CC(O)COc1ccc(Cl)cc1 (stereo not given) | – | inactive | –
8 | Cc1cccc2c1CC[C@H](CN1CCC(c3c(Cl)cccc3Cl)CC1)C[C@@H]2O | – | – | -10.8%
9 | Cn1c(=O)c(Oc2ccc(F)cc2F)cc2cnc(NC3CCOCC3)nc21 | 16.3 µM (active) | – | –
10 | CNC(=O)c1cc(Oc2ccc(NC(=O)Nc3ccc(Cl)c(C(F)(F)F)c3)c(F)c2)ccn1 | inactive | – | –
11 | CC(C)(C)c1nc(-c2cccc(NS(=O)(=O)c3c(F)cccc3F)c2F)c(-c2ccnc(N)n2)s1 | inactive | – | –
12 | Cc1ccc(S(=O)(=O)Nc2nc3ccccc3nc2Nc2ccc3nsnc3c2)cc1 | – | – | 0.505% [at 27.7 µM]
13 | Cc1ccc(C(=O)N(CCCN)[C@@H](c2nc3cc(Cl)ccc3c(=O)n2Cc2ccccc2)C(C)C)cc1 | – | – | 0.435%
14 | Cn1c(=O)c(-c2c(Cl)cccc2Cl)cc2cnc(Nc3cccc(C(=O)O)c3)nc21 | – | inactive | –
15 | COc1cc([C@@H]2c3cc4c(cc3[C@@H](O[C@@H]3O[C@@H]5CO[C@@H](C)O[C@@H]5[C@H](O)[C@@H]3O)[C@H]3COC(=O)[C@H]23)OCO4)cc(OC)c1O | – | inactive | –
16 | Cc1cnc(Nc2cccc(CN3CCOCC3)c2)nc1Nc1cccc(S(=O)(=O)NC(C)(C)C)c1 | – | inactive | –
17 | CCc1cccc(CC)c1NC(=O)N1Cc2[nH]nc(NC(=O)c3ccc(N4CCN(C)CC4)cc3)c2C1 | inactive | – | –
18 | CCC(=O)NCC[C@@H]1CCc2ccc3c(c21)CCO3 | inactive | – | –

Row | SMILES | Potency | outcome | activity, negative = inhibition
19 | O=[N+]([O-])c1ccc(Nc2ccccc2-c2ccccc2)c2nonc12 | – | inactive | –
20 | COc1ccc(CCN(C)CCCOc2ccc(S(=O)(=O)c3[nH]c4ccccc4c3C(C)C)cc2)cc1OC | – | inactive | –
21 | CCN(CC)CCCCNc1nc2cc(Cl)c(Cl)cc2nc1-c1ccc(-c2cccs2)s1 | – | inactive | –
22 | Nc1ccc(-c2ccc3ncc4ccc(=O)n(-c5cccc(C(F)(F)F)c5)c4c3c2)cn1 | inactive | – | –
23 | Cc1cc(-c2ncc(CC(=O)Nc3ccc(-c4cnccn4)cn3)cc2C)ccn1 | – | – | 1.45%
24 | Cn1cc(-c2ccc3nnc(Sc4ccc5ncccc5c4)n3n2)cn1 | – | inactive | –
25 | COc1nc(C)cnc1NS(=O)(=O)c1cccnc1-c1ccc(-c2nnco2)cc1 | – | – | 1.41%
26 | O=C(Nc1cccc(Cl)c1)Nc1ncc(CCNc2ncnc3ccsc23)s1 | – | inactive | –
27 | COc1cc2c(cc1OC)CC(=O)N(CCCN(C)C[C@H]1Cc3cc(OC)c(OC)cc31)CC2 | inactive | – | –
28 | CCc1cc(-c2n[nH]c(C)c2-c2ccc3c(c2)OCCO3)c(O)cc1O | – | – | 1.49%
29 | COc1ccc(-c2oc3c(CC=C(C)C)c(O)cc(O)c3c(=O)c2O)cc1 | – | – | 3.51%
30 | CCOC(=O)[C@@H](N)CCC(=O)N[C@@H](CSCc1ccccc1)C(=O)N[C@@H](C(=O)OCC)c1ccccc1 | – | inactive | –
31 | CC[C@]1(O)C[C@H]2CN(CCC3=c4ccccc4=N[C]3[C@@](C(=O)OC)(c3cc4c(cc3OC)N(C)[C@H]3[C@@](O)(C(N)=O)[C@H](O)[C@]5(CC)C=CCN6CC[C@]43[C@@H]65)C2)C1 | – | – | -14.4%
32 | O=C1NC(=O)C(c2cnc3ccccn23)=C1c1cn2c3c(cccc13)CN(C(=O)N1CCOCC1)CC2 | – | – | 4.43%
33 | COc1ccc2nc3cc(Cl)ccc3c(Nc3cc(CN4CCCC4)c(O)c(CN4CCCC4)c3)c2n1 | – | inactive | –
34 | COC(=O)N1CCN(Cc2cccc(NC(=O)Nc3ccc(C)nc3)c2F)CC1 | – | inactive | –
35 | C[C@H](c1ccc(F)cc1CCCC(=O)O)N(c1cc(F)ccc1F)S(=O)(=O)c1ccc(Cl)cc1 | inactive | – | –
